Screens as filed in PubChem.
Rows were chosen to be rich in hits. Some 10% of all compounds tested hit in one or more screens of this group.
LMNA splice mod – qHTS Assay for Modulators of Lamin A Splicing | HeLa LMNA splicing GFP/RFP minigene ratio, 48 h | Potency, µM (top dose mostly 46.1 µM), for the others: at the top dose ratio change, negative = inhibition, most hits filed as inhibitors | 200,000 compounds, 0.01% hits | AID 1487, 2009; active = well fitted inhibition curve with a large enough effect in the signal ratio, with a control signal flat, not every such curve was filed as active; inconclusive = small, poorly fitted or top-dose-only effect, or effect the other way, or a change in a side signal; the % refers to the signal ratio; also: potency is read from the fitted curve at half-maximal effect
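Read-out is the ratio of GFP to DsRed2 object intensity, acquired by 488 nm laser-scanning cytometry on HeLa lamin A-EGFP minigene reporter cells. Compound incubation 48 hrs at 37 °C in Opti-MEM with 2% FBS; DMSO 0.5% final.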
PNC assembly inh – High Content Assay for Compounds that inhibit the Assembly of the Perinucleolar Compartment; 140,000 compounds, 3.1% hits; PC3M PTB-GFP, PNC prevalence imaging, 16 h; active compounds read low; activity change (PNC), negative = inhibition, % at 10 µM;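 active = readout at or below -70, meaning at least 70% loss of cells showing the perinucleolar compartment, a nuclear body marking cancer cells; inconclusive = readout between -30 and a set limit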;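 also: plate controls were DMSO wells for no effect and camptothecin positive control wells for full effect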
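PC3M cells stably expressing PTB-GFP, 750–1000 cells/well, treated 16 h at 37 °C with compound (23 nl of library stock), in duplicate. After paraformaldehyde fixation and Hoechst stain, imaged at 20x; PNC prevalence scored by image analysis.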
HPGD inh – qHTS Assay for Inhibitors of HPGD (15-Hydroxyprostaglandin Dehydrogenase). 15-hydroxyprostaglandin dehydrogenase [NAD(+)] (Homo sapiens), P15428. purified HPGD, NADH fluorescence kinetic, PGE2 substrate. Potency, µM, for inactives: at the highest dose activity change, negative = inhibition, most hits filed as inhibitors. 150,000 compounds, 4.3% hits; also: potency is read from the fitted curve at half-maximal effect
Target sequence (P15428 whole entry, looked up): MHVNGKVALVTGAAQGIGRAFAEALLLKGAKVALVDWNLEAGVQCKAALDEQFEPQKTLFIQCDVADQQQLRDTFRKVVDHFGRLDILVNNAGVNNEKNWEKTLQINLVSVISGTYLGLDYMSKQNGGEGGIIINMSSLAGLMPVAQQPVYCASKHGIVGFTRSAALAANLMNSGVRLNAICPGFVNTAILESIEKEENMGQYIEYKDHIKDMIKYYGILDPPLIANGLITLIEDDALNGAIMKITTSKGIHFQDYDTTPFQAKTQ
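NADH formation kinetics: reaction with 30 uM PGE2 and 1 mM NAD+ (final), 20 nM enzyme, Tris-HCl pH 8 with Tween 20, after 15 min compound preincubation at room temperature. Fluorescence change, last versus first of five reads.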
ALDH1A1 block – qHTS Assay for Inhibitors of Aldehyde Dehydrogenase 1 (ALDH1A1); Aldehyde dehydrogenase 1A1 (Homo sapiens), P00352; Purified ALDH1A1, NADH fluorescence, propionaldehyde substrate; Potency, µM (top dose mostly 75.3 µM), without a hit: at the top dose activity, negative = inhibition, actives largely listed as inhibitors; 220,000 compounds, 7.3% hits; AID 1030, 2008;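 also: potency is read from the fitted curve at half-maximal effect; plate controls were no enzyme wells and a reference inhibitor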
ALOX12 inhib – qHTS Assay for Inhibitors of 12-hLO (12-human lipoxygenase) | Polyunsaturated fatty acid lipoxygenase ALOX12 (Homo sapiens), P18054 | purified 12-hLO, xylenol orange hydroperoxide absorbance | Potency, µM (titrated, usually from 57.1 µM), for the others: top-dose activity change, negative = inhibition, most hits filed as inhibitors | 150,000 compounds, 0.12% hits; active = well fitted inhibition curve with a large enough effect; inconclusive = small, poorly fitted or top-dose-only effect; also: potency is read from the fitted curve at half-maximal effect; nearly all actives have a fitted effect of over 55% in size
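150 nM 12hLO, 25 mM Hepes pH 7.0 + 0.01% Triton X-100; cpd preinc 15 min RT; 40 uM arachidonic acid, 30 min RT; Fe-XO 30 min; A573/A405 ratio as read-out.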
Numbers without * were called inactive; [ ] = dose if it differs, or a comment. Unless noted, calls follow the shape of the dose curve; as a rule, active = well fitted inhibition curve with a large enough effect (not every such curve was filed as active); inconclusive = small, poorly fitted or top-dose-only effect, or another doubt; inactive = no such curve, though single readings can be large or run the other way. Unless noted, % is scaled to controls: 0 for no effect and ±100 for the full control effect.

How did CCOC(=O)c1ccccc1NC(=O)/C=C/C(=O)O do in these assays?
LMNA splice mod: -20%; PNC assembly inh: -15; HPGD inh: -19%; ALDH1A1 block: inconclusive; ALOX12 inhib: -9%

How did O=C(O)c1cccc(NC(=S)N/N=C/c2cccc(O)c2)c1 do in these assays?
LMNA splice mod: -9%[46 µM]; ALDH1A1 block: -8%

What do the screens show for `Cc1ccc(C(=O)NCC(=O)OCc2cc(=O)n3ccsc3n2)cc1`?
LMNA splice mod: 6%[46 µM]

Results for O=C(NCc1ccco1)c1cccnc1Cl ?
LMNA splice mod: inconclusive; PNC assembly inh: -11; HPGD inh: inconclusive; ALDH1A1 block: inconclusive; ALOX12 inhib: -4%

Results for COc1cc2c(C(=O)N3CCN(C4CCCCC4)CC3)cn(CC(C)C)c(=O)c2cc1OC ?
LMNA splice mod: 2%; PNC assembly inh: inconclusive; HPGD inh: -8%; ALDH1A1 block: 22µM*; ALOX12 inhib: -9%

Results for CCOC(=O)Cn1c(=O)n(Cc2ccco2)c(=O)c2ccc(C(=O)NC3CCCC3)cc21 ?
LMNA splice mod: 2%; PNC assembly inh: -15; HPGD inh: -4%; ALDH1A1 block: 7.9µM*; ALOX12 inhib: -2%

What do the screens show for `C[C@@H]1CCCN(CP(=O)(c2ccccc2)c2ccccc2)C1`?
HPGD inh: -8%; ALDH1A1 block: 2%[13.5 µM]; ALOX12 inhib: 3%[11.4 µM]

How did c1ccc(-c2n[nH]c3ccccc23)cc1 do in these assays?
LMNA splice mod: -9%; PNC assembly inh: 17; HPGD inh: 14µM*; ALDH1A1 block: inconclusive; ALOX12 inhib: 2%

What do the screens show for `Cc1cc(/C=N/NC(N)=S)c(C)n1-c1ccc(Cl)c(Cl)c1`?
LMNA splice mod: inconclusive; PNC assembly inh: 46; HPGD inh: inconclusive; ALDH1A1 block: 16µM*; ALOX12 inhib: inconclusive

How did CCN(CC)c1ccc2cc(-c3nnc(-c4ccccc4)o3)c(=O)oc2c1 do in these assays?
LMNA splice mod: inconclusive; PNC assembly inh: -100*; HPGD inh: -16%; ALDH1A1 block: inconclusive; ALOX12 inhib: 1%

What do the screens show for `CN(C)c1ccc(CNc2nc(-c3ccco3)nn2S(C)(=O)=O)cc1`?
LMNA splice mod: 3%[46 µM]

Results for CN(c1ccccc1)S(=O)(=O)c1ccc(C(=O)Nc2nccs2)cc1 ?
LMNA splice mod: 8%; PNC assembly inh: -5; HPGD inh: -11%; ALDH1A1 block: -104%; ALOX12 inhib: 1%

Results for COc1ccc(CN2CCN(C(=O)C3CC(=O)N(C4CCCCCC4)C3)CC2)c(OC)c1OC (configuration not stated) ?
LMNA splice mod: 14%; PNC assembly inh: 26; HPGD inh: -1%; ALDH1A1 block: 20µM*; ALOX12 inhib: 0%

Results for Cc1ccc(C)c(N2CCN(C(=O)C3CCN(S(=O)(=O)c4cn(C)cn4)CC3)CC2)c1 ?
LMNA splice mod: -8%[46 µM]

Results for Cc1cccc(CC2CC(=O)N(CCc3ccc4c(c3)OCO4)C2=O)c1 (configuration not stated) ?
LMNA splice mod: 13%[46 µM]; ALDH1A1 block: inconclusive

Results for CCn1c(-c2ccccc2)c(C(=O)CCl)c2ccccc21 ?
ALDH1A1 block: 6.3µM*

Results for CC1CN=C(N(C(=O)Nc2ccccc2)c2ccc(F)cc2)S1 (configuration not stated) ?
LMNA splice mod: -7%; PNC assembly inh: -26; HPGD inh: 10µM*; ALDH1A1 block: -6%; ALOX12 inhib: 1%

How did CC(Sc1ccccn1)C(=O)Nc1ccc(S(N)(=O)=O)cc1 (configuration not stated) do in these assays?
LMNA splice mod: 0%; PNC assembly inh: -108*; HPGD inh: -20%; ALDH1A1 block: -1%; ALOX12 inhib: -6%

What do the screens show for `N#Cc1c(-c2ccccc2Cl)cc(-c2ccccc2)[nH]c1=S`?
LMNA splice mod: -9%[9.22 µM]; ALDH1A1 block: 10µM*

Results for O=C(NCc1ccco1)c1sc2cc(F)ccc2c1Cl ?
LMNA splice mod: -1%; PNC assembly inh: -13; HPGD inh: 25µM*; ALDH1A1 block: -10%; ALOX12 inhib: -5%
